# An excerpt weighted towards active compounds, which were near 7.7% of everything screened.
# Giardia FBPA inh-1 = qHTS Assay for Inhibitors of Fructose-1,6-bisphosphate Aldolase from Giardia Lamblia; purified Giardia FBPA; A8B2U2; AID 2451, 2010; hit rate 0.71% among 290,000; Potency, µM (doses to about 59.6 µM), without a hit: top-dose activity, negative = inhibition, most hits filed as inhibitors; further: potency means the concentration at half of the fitted maximal effect; nearly all actives have a fitted effect of over 55% in size
# Target sequence (A8B2U2 whole entry, looked up): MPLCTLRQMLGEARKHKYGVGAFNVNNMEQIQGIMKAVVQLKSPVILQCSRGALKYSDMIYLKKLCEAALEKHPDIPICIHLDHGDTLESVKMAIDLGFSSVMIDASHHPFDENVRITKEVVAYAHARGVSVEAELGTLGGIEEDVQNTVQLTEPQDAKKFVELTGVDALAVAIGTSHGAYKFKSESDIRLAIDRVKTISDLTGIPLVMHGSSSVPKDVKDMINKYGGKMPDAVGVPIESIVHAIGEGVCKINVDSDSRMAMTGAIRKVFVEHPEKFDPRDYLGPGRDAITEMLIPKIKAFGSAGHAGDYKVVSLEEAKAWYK
#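 Giardia FBPA (40 nM reagent) was preincubated 10 min at RT with compound (up to 57.5 uM final), then substrate plus GAPDH/TPI/NAD/arsenate coupling system with diaphorase/resazurin was added; resorufin fluorescence (525/598 nm) was read after 20 min.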
# Sm TGR inh = qHTS Assay for the Inhibitors of Schistosoma Mansoni Peroxiredoxins. Schistosoma mansoni thioredoxin glutathione reductase (TGR), Q962Y6. purified TGR, DTNB reduction, TNB absorbance 405 nm. Potency, µM (titrated, usually from 114 µM), inactives show top-dose activity change, negative = inhibition, usual class: inhibitors. hit rate 3% among 360,000. AID 485364, 2010; further: potency means the concentration at half of the fitted maximal effect; nearly all actives have a fitted effect of over 60% in size
#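 Kinetic colorimetric format: TGR-catalysed, NADPH-driven DTNB reduction monitored via TNB absorbance. Enzyme dispensed at 20 nM; compound exposure 15 min at room temperature before reaction start.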
# HCMV inh = qHTS Assay for inhibitors of the human cytomegalovirus (HCMV); AID 1259415, 2018; hit rate 4.5% among 410,000; activity change, negative = inhibition, % at 57.5 µM; HFF cells, HCMV-luciferase reporter, 72 h; active compounds read low; in the data active means activity change below about -60%; inconclusive means no clear call, values can overlap the other calls; inactive means above about -39%
#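 After 16 h attachment at 37C, HFF cells received test compound and HCMV-luciferase (1 PFU/cell); reporter luminescence read 72 h later, data normalized against buffer-only and known inhibitor Salinomycin.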
# Tb PYK inh = qHTS of Trypanosoma Brucei Inhibitors | TbPYK enzyme, Kinase-Glo Plus ATP luminescence, 45 min | Potency, µM (series often up to 76.8 µM), without a hit: top-dose activity, negative = inhibition, usual class: inhibitors | hit rate 0.12% among 410,000; further: potency means the concentration at half of the fitted maximal effect; nearly all actives have a fitted effect of over 50% in size
#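 ADP (130 uM final) triggers the TbPYK reaction after compound addition; incubation is 45 min at room temperature. Kinase-Glo Plus is then added and luminescence imaged. Normalized data are fitted to concentration-effect curves.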
# FMDV antiviral = High Throughput Screening for Foot and Mouth Disease Virus Antivirals. FMDV antiviral cell-based qHTS. Potency, µM (top dose mostly 57.9 µM), for the others: at the highest dose activity change, negative = inhibition, usual class: inhibitors. hit rate 1.2% among 410,000; calls by dose curve; tested in HEK293T cells; further: read-out not given here; potency means the concentration at half of the fitted maximal effect; nearly all actives have a fitted effect of over 45% in size
# RE007 growth inh = qHTS Assay for Inhibitors of the HIV-1 protein Vpr; Potency, µM (doses to about 92.2 µM), for the others: at the top dose activity change, negative = less growth, actives largely listed as inhibitors; hit rate 0.21% among 360,000; S. pombe RE007 Vpr strain, BacTiter-Glo ATP luminescence, 24 h; AID 651644, 2012; active means well fitted falling curve with a large enough effect; inconclusive means small, poorly fitted or top-dose-only effect; inactive means no such curve, though single readings can be large or run the other way; further: potency means the concentration at half of the fitted maximal effect; nearly all actives have a fitted effect of over 50% in size
#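 Fission yeast RE007 carrying one integrated HIV-1 vpr copy, seeded at OD 0.01 in PMG+AL medium with 23 nL pinned compound. Grown 24 h at 30 degrees; viability read by BacTiter-Glo luminescence after 5 min.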
# Giardia growth = qHTS Assay for Inhibitors of Fructose-1,6-bisphosphate Aldolase from Giardia Lamblia: Giardia lamblia growth inhibition; shares compounds with Giardia FBPA inh-1; Giardia lamblia trophozoite growth inhibition; Potency, µM (doses to about 57.5 µM), inactives show at the top dose activity change, negative = inhibition, most hits filed as inhibitors; hit rate 5% among 1,500; AID 2785, 2010;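 further: potency means the concentration at half of the fitted maximal effect; trophozoites exposed to compound for 48 h at 37 °C; nearly all actives have a fitted effect of over 70% in size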
# Mammalian tox = qHTS Assay for Inhibitors of Fructose-1,6-bisphosphate Aldolase from Giardia Lamblia: Mammalian cellular toxicity; shares compounds with Giardia FBPA inh-1; mammalian cell viability counter-screen, qHTS; Potency, µM (doses to about 57.5 µM), without a hit: at the top dose viability change, negative = toxicity, usual class: inhibitors; hit rate 4% among 1,500;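 further: Chinese hamster ovary cells used as mammalian cytotoxicity surrogate; viability measured as cellular ATP by luminescence; potency means the concentration at half of the fitted maximal effect; compound exposure lasted 48 h before reading; nearly all actives have a fitted effect of over 60% in size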
# Giardia FBPA inh-2 = qHTS Assay for Inhibitors of Fructose-1,6-bisphosphate Aldolase from Giardia Lamblia: Primary screen confirmation | shares compounds with Giardia FBPA inh-1 | purified Giardia aldolase enzyme activity, qHTS | Potency, µM (top dose mostly 57.5 µM), for the others: at the top dose activity change, negative = inhibition, hits mostly inhibitors | hit rate 5% among 1,500 | AID 2787, 2010; further: potency means the concentration at half of the fitted maximal effect; nearly all actives have a fitted effect of over 45% in size
# Rabbit FBPA inh = qHTS Assay for Inhibitors of Fructose-1,6-bisphosphate Aldolase from Giardia Lamblia: Rabbit FBPA Selectivity; Potency, µM (top dose mostly 57.5 µM), without a hit: at the top dose activity, negative = inhibition, most hits filed as inhibitors; hit rate 4% among 1,500; shares compounds with Giardia FBPA inh-1; Rabbit muscle FBPA enzyme inhibition, selectivity counter-screen; further: potency means the concentration at half of the fitted maximal effect; nearly all actives have a fitted effect of over 60% in size
# Target sequence (P00883 whole entry, looked up): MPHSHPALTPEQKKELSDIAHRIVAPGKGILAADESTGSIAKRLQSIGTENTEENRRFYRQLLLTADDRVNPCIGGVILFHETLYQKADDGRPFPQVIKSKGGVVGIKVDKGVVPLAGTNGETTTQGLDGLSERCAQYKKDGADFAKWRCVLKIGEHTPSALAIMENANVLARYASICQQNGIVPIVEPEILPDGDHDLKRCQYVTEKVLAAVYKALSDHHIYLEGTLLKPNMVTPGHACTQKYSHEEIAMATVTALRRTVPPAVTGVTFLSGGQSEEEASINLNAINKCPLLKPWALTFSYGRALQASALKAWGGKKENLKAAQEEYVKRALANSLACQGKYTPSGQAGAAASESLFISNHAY
# GAPDH coupling = qHTS Assay for Inhibitors of Fructose-1,6-bisphosphate Aldolase from Giardia Lamblia: Coupling assay counterscreen confirmation. GAPDH coupling enzyme counterscreen, biochemical, qHTS. shares compounds with Giardia FBPA inh-1. hit rate 6% among 1,500. Potency, µM (top dose mostly 57.5 µM), without a hit: at the top dose activity change, negative = inhibition, usual class: inhibitors; further: potency means the concentration at half of the fitted maximal effect; nearly all actives have a fitted effect of over 55% in size
# Active calls of the source: *; ? = inconclusive; nt = not tested or not shown; ! = not confirmed by another sample; [ ] = remark or other dose. Unless noted, the call rests on the fitted dose curve; in most records, active means well fitted curve in the direction sought with a large enough effect; inconclusive means small, poorly fitted or top-dose-only effect, or another doubt; inactive means no such curve, though single readings can be large; an effect the other way counts as inactive or inconclusive. On the % scale 0 is the no-effect control and ±100 the full control effect.
SMILES,Giardia FBPA inh-1,Sm TGR inh,HCMV inh,Tb PYK inh,FMDV antiviral,RE007 growth inh,Giardia growth,Mammalian tox,Giardia FBPA inh-2,Rabbit FBPA inh,GAPDH coupling
NC(=S)N/N=C/c1ccc(-c2cc(Cl)ccc2Cl)o1,-7%,-35%,-24,-19%,2%,-27%,nt,nt,nt,nt,nt
Cc1[nH]c(=S)c(C#N)c(-c2ccco2)c1C(=O)N(C)C,20µM*,-21%,-30,?,-2%,27%,?,8%,-2%,-3%,0%
O=C(c1ccc(Br)s1)N(Cc1cccnc1)c1nc2ccc(F)cc2s1,nt,-5%,14,-3%,-5%,nt,nt,nt,nt,nt,nt
Cc1cc(C)nc(SCC(=O)c2ccc(O)c(O)c2)n1,11µM*,-20%,7,-6%,8%,-1%,-25%,9%,-21%,-16%,-12%
O=C(Nc1nnc(C2=COCCO2)o1)c1ccc(Cc2ccccc2)cc1,18µM*,2%,-26,7%,6%,4%,?,-3%,2%,8%,-3%
O=C(Nc1nnc(C2=COCCO2)o1)c1ccc(F)cc1,32µM*,5%,-31,-5%,7%,-19%,?,5%,-7%,-12%,-10%
Cc1cccc(NC(=O)C(C)C(=O)c2ccccc2)c1 (stereo not given),4%,9%,-13,10%,-7%,10%,nt,nt,nt,nt,nt
NS(=O)(=O)c1ccc(NC(=S)NC(=O)c2cccs2)cc1,18µM*,17%,22,-3%,27%,8%,?,7%,7%,5%,4%
COc1ccc(-c2nc3c(C#N)c[nH]n3c2NC2CCCC2)cc1,nt,-16%,-27,-10%,-8%,nt,nt,nt,nt,nt,nt
Cc1cccc(C(=O)Nc2ccc3oc(-c4ccncc4)nc3c2)c1,nt,-8%,?,2%,?,nt,nt,nt,nt,nt,nt
Cc1c(N=Nc2c(O)[nH]c(=O)[nH]c2=O)c(=O)n(-c2ccccc2)n1C,16µM*,-2%,-16,4%,-4%,5%,2%[10.4 µM],22%,-3%,-20%,-9%
CCC(Sc1nc2ncccc2[nH]1)C(=O)NCCc1ccccc1 (stereo not given),2.2µM*,-5%,-61*,-3%,-10%,5%,4%[10.4 µM],0%,4%,13%,-6%
O=C(Nc1nnc(-c2ccncc2)o1)c1cccc(N2C(=O)CCC2=O)c1,20µM*,5%,35,1%,5%,3%,-7%[10.4 µM],-15%,7%,8%,9%
CCCCCCc1cc2cc(S(=O)(=O)c3ccc(C)cc3)c(=O)oc2cc1O,11%,-12%,25,-6%,-22%,3%,nt,nt,nt,nt,nt
Cc1cc(NC(=O)c2sccc2C)n(-c2nc3ccccc3[nH]2)n1,16µM*,nt,-70*,-6%,?,0%,?,?,2%,1%,0%
NC(=O)c1ccc(/C=N/O)nc1,18µM*,13%,-10,-7%,5%,-2%,?,3%,3%,6%,2%
CCOc1ccc(N(CC(=O)Nc2ccc(OC)cc2)C2=NC3CS(=O)(=O)CC3S2)cc1 (stereo not given),13µM*,1%,-5,3%,?,-7%,-12%,-14%,3%,6%,10%
COc1ccc2c(c1)C(C(Nc1ccccc1)c1ccc(Cl)cc1)C(=O)N2C (stereo not given),nt,nt,18,nt,nt,nt,nt,nt,nt,nt,nt
CCOC(=O)[C@@H]1CSCCS(=O)(=O)N1C(=O)[C@H](CC(C)C)NC(=O)OC(C)(C)C,nt,nt,-10,nt,nt,nt,nt,nt,nt,nt,nt
O=C(CN1CCOCC1)Nc1nc2ccc(Cl)cc2s1,6.3µM*,-12%,-17,1%,1%,-8%,-5%,-20%,5%,8%,7%
Cc1nc(NC(=S)NC(=O)c2ccccc2)sc1C,11µM*,1%,45,2%,24%,-4%,?,?,-2%,4%,8%
FC(F)(F)c1nc2ccccc2c2nc3ccccc3n12,0%,-9%,9,5%,11%,2%,nt,nt,nt,nt,nt
CNC(=O)C1CCCN(c2nnc(C)c3c(C)n(-c4ccccc4)nc23)C1 (stereo not given),nt,0%,8,0%,-16%,nt,nt,nt,nt,nt,nt
CCN(CC)C(=O)c1cn(-c2cccc(OC)c2)c(=O)c2ccccc12,0%,16%,-6,-8%,-6%,6%,nt,nt,nt,nt,nt
Cc1nc2ccc(Cc3ccc4nc(C)[nH]c4c3)cc2[nH]1,2%,-6%,-4,3%,-7%,-1%,nt,nt,nt,nt,nt
COc1ccc(NC(=O)CN2C(=O)CCn3nc(-c4cccn4C)cc32)cc1,nt,-6%,7,-2%,5%,nt,nt,nt,nt,nt,nt
NS(=O)(=O)c1ccc(NC(=S)NC(=O)c2ccc(Br)o2)cc1,18µM*,-6%,-28,-12%,26%,-4%,7%[10.4 µM],0%,-3%,6%,6%
COc1ccc(C(=O)NC(=S)N2CCOCC2)cc1Br,16µM*,-24%,29,?,11%,2%,?,-2%,-2%,5%,7%
O=c1[nH]cnc2nn(C3OC(CO)C(O)C3O)nc12 (stereo not given),nt,nt,64,nt,nt,nt,nt,nt,nt,nt,nt
O=C(NNc1nc2ccccc2s1)Nc1ccc(F)cc1,-7%,0%,0,2%,43%,-13%,nt,nt,nt,nt,nt
